The whole screen tested about 53,000 sequences, of which about 3,700 (7%) were called active. Many of the other results were omitted from the sample, so actives are more common in it than they were. Unmarked numbers belong to inactive results.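 How the source made its calls: active means gene knockdowns whose robust z-score for IL-1 alpha signal is at least 2 or at most -2, so actives lie on both sides; inactive means the rest.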

The experiment can be described thus: Components of the Cytosolic LPS Sensing Pathway: Gene Identification via Genome-wide siRNA Screen. Conditions: RAW264.7 macrophages, IL-1a HTRF, actives lie on both sides, screened at 100 nM (by protocol), cells primed 5 h with Pam3CSK4 first. An excerpt: Non-canonical inflammasome activation by cytosolic LPS is a critical component of the host response to Gram-negative bacterial infection, however we lack a comprehensive understanding of the cellular processes that control this pathway. Here we describe a genome-wide siRNA screen to identify genes regulating the mouse macrophage IL-1 alpha response to cytosolic LPS.
RAW264.7 cells were maintained in complete DMEM media, comprising DMEM with 4.5 g/L glucose, 10% FBS (Gemini Bio-Products, West Sacramento, CA), 2 mM Glutamine (Lonza) and 20 mM HEPES (Lonza), hereafter complete DMEM.
The RNAi screen was conducted in 384-well format using the Ambion Silencer Mouse Genome siRNA Library (#4391425), which consists of three unique, nonoverlapping, nonpooled siRNAs for each of 17,000 gene targets. siRNA reagents ([…]) were stamped into 384-well white flat-bottom microplates (Corning, 3570) using a Velocity11 VPrep liquid handling system (Agilent) integrated into a BioCel robotic platform (Agilent) in columns 1-22, leaving columns 23-24 empty for negative (Ambion, Negative control #1) and positive (mouse Casp4) controls, respectively. The median value of each plate's negative control column was used to normalize sample wells, and the positive control was used to assess transfection efficiency and assay performance.
Lipofectamine RNAiMAX Transfection Reagent ([…]; Invitrogen) was added in […] serum-free, antibiotic-free media to plate wells using a Thermo Scientific Matrix WellMate and Microplate Stacker. Plates were incubated for 45 min at room temperature to allow for the sufficient formation of siRNA-lipid complexes. Cells were seeded at a density of 1x10^4 cells per well in 20 microL media containing 20% (vol/vol) FBS without antibiotics. The final concentration of siRNA in each well was 100 nM. Cells were cultured for 48h at 37 degrees C in 5% CO2 before addition of […] of TLR ligand Pam3CSK4 for 5 hours. The medium was then removed, replaced with […] growth media and cell were transfected with […] of LipidA and TransIT-TKO (Mirus) for 24 hour. At the end of the LipidA treatment, […] of supernatant was transferred to a 384 Greiner Bio-one non-binding low volume plate and […] of IL-1a HTRF reagent (Cisbio, 62MIL1APEH) was added and incubated at room temperature overnight. The plates were read on an EnVision plate reader (PerkinElmer). Cell viability was measured by adding 20ul Cell Titer Glo to the original plate and running a luminescence read on the EnVision. The quantified IL-1a signal for each siRNA gene-targeted well was divided by the median of the negative control wells and multiplied by 100 to achieve a negative control normalized value for each well/siRNA. This normalized value was then used to generate a robust z-score by first taking the log of each value and then by subtracting the median and dividing by the […].
Regarding GGCAUCUUUGGAGACUGGUTT against Sycn, the z-score was 0.598.

With GGAUCAGCAACAGUCUCCATT against 1700029M20Rik, the z-score was -2.01 (active).

Take GGAAUUCACAUUUGACUGUTT against Irx3os: the z-score was 0.31.

GGUCAGCAUUAUCAAGCCUTT against Hsd11b2: the z-score is 0.159.

Take GGUAUGAUGGGAAAUUUUUTT against Tmod2: the z-score is 1.07.

Take GCUGGAAUACGUUGAUAUATT against Kcnab3: the z-score is 3.68 (active).

GGAUAACUCACAAGAGUCUTT against Zdhhc16: the z-score is -0.296.

GGACACUCAAUGAAAUCUATT against Foxp3: the z-score is 1.21.

For the sequence GGACACAGAAAAAGUUGAATT against Tbc1d4, the z-score is -0.0174.

With GGUGACUGGUUUGUUGCUUTT against Pstk, the z-score is -1.39.

In the case of GCUCACUUGUAGUGCUUUATT against Arf2, the z-score was 1.88.

For CCUAGAGUCUCAGGACUGUTT against Actrt3, the z-score was 0.682.

Regarding GCUCCAAUAGCGUAUAUUATT against Pigt, the z-score was -0.75.

Regarding GGCCAUUGAGUGCUCCUACTT against Dhcr7, the z-score is -0.113.

On to GAUGAUCUUUUGGAUGAACTT against Spem2, for which the z-score was -0.51.

With GGAAUCUUUAGACCAUCUCTT against Myh1, the z-score was 5.3 (active).

Consider GGUCUACUUUUACGUCUCCTT against Nfatc4, for which the z-score was -0.339.

Regarding GUGGUCUUUAUCGGCAUGATT against Slc35c1, the z-score is 0.287.

Consider CCUAUAAAGCUCUAAAGGATT against Caprin1, for which the z-score is 0.115.

Take GGUGUAUGUCACCCUGACCTT against Sag: the z-score was -0.617.

As to CGCAGUUCAUCGCAUGAUUTT against Arhgef12, the z-score is 0.611.

With GGCAUGAAUCAGUCUAUGGTT against Olfr1308, the z-score was 0.656.

Regarding GGUCUUCAACAACAUUAUCTT against Hid1, the z-score is 1.

Take “GCACAAUUGGAAUUGUACATT against Ubqln2”: the z-score was -2.18 (active).

In the case of GGUGCAGUUGAACUUCUACTT against Dnajc1, the z-score is 2.26 (active).

As to GGAAUUUGAUUCUCUGCCUTT against Zfp646, the z-score was 2.96 (active).

With CGCGUAUCUGACCAGGUCATT against Ermard, the z-score is 0.889.

As to GGAAGGUGUCAAUAAAGAUTT against Lypd3, the z-score is 0.0184.

For UCUUUGGCAACACUACCAUTT against Olfr1386, the z-score is 0.366.

As for GCAGAUAAUUUUAACCCUCTT against Inpp5b, the z-score was 0.641.

For GGAAAUGGUAAUUUUCAGUTT against Slc25a36, the z-score was -0.242.

For GCCCGGAGAAUAUUAACUATT against Mllt11, the z-score is 2.21 (active).

Regarding CCUACAACAGAUGUGCAGCTT against Fam222b, the z-score is -1.82.

Turning to GCAAGAUCCGUACAUAGCATT against Wdr48, the z-score was -1.43.

With GCCUCAUCGUCAUCGCCAATT against Gpbar1, the z-score was -0.897.

Take GGAUACAGUUAAGAGAUAUTT against Xpr1: the z-score was -1.34.

Consider GGGACAAGUUCAUCUGAUATT against Rin1, for which the z-score is 2.06 (active).

As to GCCAGAACCUGACUUAUAUTT against Mia2, the z-score was -0.0793.

GGGAGAGGACGACAUUUACTT against Otx2: the z-score was 0.645.

For GGAUUCAUAGACUUCAUAGTT against Impdh1, the z-score is 0.608.

For GCUGUGACAGAAGCUUUCGTT against Vars2, the z-score is -0.201.

With GGGAACCUCACCAUUAUCATT against Olfr769, the z-score is -0.413.

Regarding GCUGGUGCUCUUCACCAUATT against Fbxw17, the z-score was -0.419.

In the case of CCAUAGCAGGGAAGAUUUUTT against Kcnd2, the z-score is 3.78 (active).

For GGCUUGAUCAUGACUUAAATT against Armc8, the z-score is 0.638.

For the sequence CCUUGCUACUCUGAUAACGTT against Tmeff1, the z-score is 0.761.

On to GCUUGAAUAUGAGAACGAATT against Deup1, for which the z-score was -0.451.

Take GGACUAGAAUAUCACAACGTT against Iqub: the z-score was 0.905.

For GGAUUUUUAUGAUAGUGACTT against Slc4a1ap, the z-score is -0.747.

Consider GGCUUUUUAGGAAACUAUATT against Olfr361, for which the z-score was 2.12 (active).

GGCAAUUUGUGGAUUAUUGTT against Olfr1105: the z-score is -0.458.

GCGAGGUGAAAAGCUUCUGTT against Sobp: the z-score was -0.433.

In the case of CGGACACAUUGACUGAAUATT against Adgrl1, the z-score was -1.45.

Consider CGGCUUAUGAGUUAAAGACTT against Rad51b, for which the z-score was -1.03.

GCUUUUAGGCCUCCAAAAGTT against Lmnb2: the z-score is 1.15.

Take GGACUGAAUCUUUAAAGGUTT against Nkx1-2: the z-score was 0.199.

Regarding GGUACUACACCUUUGAUGATT against Fibp, the z-score was -0.497.

Regarding GCUCGUGGCAUGUCUCUAUTT against Doc2g, the z-score was 0.379.

Consider GCCCUCCAACCUCGAUAACTT against Shisa7, for which the z-score was 2.9 (active).

As to GGAAGACUUUGAAUACCACTT against Slc4a2, the z-score was 0.457.

For GAUAAUGACCAGGCUACCATT against Magea7-ps, the z-score was 0.069.

Regarding GCUAAGACAGAACUCUUCUTT against Nap1l5, the z-score was 3.14 (active).

Turning to GGUCUUUGACAUUUUGAAUTT against Lrrk2, the z-score is -0.295.

On to GCACAGCUAAACUUAACUATT against Taz, for which the z-score is 0.711.

With GGUUUUAUUUGGGAUUAGCTT against Arfgap2, the z-score is 0.327.

With GGAAAAGCUUUUGUUCCCATT against Tfb1m, the z-score is 2.58 (active).

As for GCAAAUCAGUCUAUCGCUGTT against Mcpt8, the z-score is 0.39.

For GCAAGUCGUAAGCCUCAGGTT against Mrps10, the z-score was 0.533.

Consider GGAGGAUGAGAUGAUGCCATT against Sez6l2, for which the z-score is -2.19 (active).

The values are drawn from PubChem BioAssay AID1508600 (Functional Genomics Laboratory (NCATS/FGL), 2020).
